Laboratory results reported in PubChem BioAssay AID743279 (National Center for Advancing Translational Sciences (NCATS), 2014).
The campaign covered roughly 360,000 compounds. About 17,000 (4.7%) were called active. Another 5% or so got no clear call; they are omitted. The sample as a whole holds a higher share of actives than the screen did. A number with no mark means an inactive call. Cut-off read from the data, not from the text of the source: active = activity change below about -50%; inconclusive = mostly about -30% to -49%; inactive = weaker than that.

Assay: qHTS for Inhibitors of Inflammasome Signaling: IL-1-beta AlphaLISA Primary Screen
Conditions: THP-1 LPS/ATP IL-1B secretion, 16 h; at 57.5 µM, stronger effect = lower value
In short: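 Secreted IL-1B measured by AlphaLISA bead assay after 16 h compound exposure of THP-1 cells; compounds (final up to 57.5 uM) added 1 h before LPS (250 ng/mL) and ATP (1.25 mM) stimulation; lower signal means less secretion.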
% is set by controls: 0 for no effect and ±100 for the full control effect.

SMILES | activity change
O=C(CSc1ncnc2sccc12)N1CCN(C(=O)c2cccs2)CC1 | -0.616%
COc1ccc2c(c1OC)C(=O)OC2Nc1nc(-c2ccccc2)cs1 (stereo not given) | -117% (active)
Cc1ccc(C(=O)/C=C/Nc2ccc(S(=O)(=O)Nc3onc(C)c3C)cc2)cc1 | 31.6%
CCN(CC)S(=O)(=O)c1cc(C(=O)Nc2cc(S(=O)(=O)N3CCOCC3)ccc2N2CCCC2)ccc1F | -10.4%
CCCCCn1nnnc1C1c2ccccc2C(=O)N1Cc1ccco1 (stereo not given) | 0%
O=C(NCC1CCCO1)c1cc2c([nH]c3ccccc32)c(-c2ccc(F)cc2)n1 (stereo not given) | -10.2%
CC1CC(=O)N(CC(=O)Nc2cccc(Cl)c2)c2ccccc2S1(=O)=O (stereo not given) | -6.86%
Cc1cc(NC(=O)Nc2ccccc2[N+](=O)[O-])no1 | -17.8%
CC(=O)NC(Cc1c[nH]c2ccccc12)C(=O)NCCc1ccccc1 (stereo not given) | -9.89%
Cc1ccc(S(=O)(=O)NNC(=O)/C=C/c2cccc(F)c2)cc1 | -11.4%
Cc1cccc(N2CCN(c3ccc(NC(=O)/C=C\C(=O)O)cc3)CC2)c1 | -21.2%
O=C1/C(=C\c2ccc(O)cc2)CCC1CNc1ccc(Cl)cc1 (stereo not given) | -106% (active)
CCOc1cc(/C=C2\C(=N)N3N=C(C)SC3=NC2=O)ccc1OCCOc1ccccc1 | 4.36%
S=c1[nH]nc(/C=C/c2ccccc2)o1 | -8.62%
CC(C)C[C@H]1CNC(=O)C(=O)N1C[C@H]1CCCN1C[C@H](Cc1ccc(O)cc1)N1C[C@H](CC(C)C)N(CC2CCCCCC2)C(=O)C1=O | -60.7% (active)
CC(C)C[C@H](NC(=O)Nc1cccc(C(F)(F)F)c1)C(=O)O | 34.5%
Cc1nc2nc(C)c(CCC(=O)N3CCN(c4ccccc4)CC3)c(C)n2n1 | -17.6%
COc1ccc(C(=O)C(OP(=O)(OC)OC)c2ccccc2OC)cc1 (stereo not given) | 0%
CCOC(=O)[C@]12CCCC=C1N(CCC1=CCCCC1)C(=O)[C@H](CC(=O)N1CCN(C(=O)c3ccco3)CC1)C2 | -5.52%
C=CS(=O)c1sc(Cl)c(N2CCOCC2)c1[N+](=O)[O-] (stereo not given) | -104% (active)
COc1ccc(NC(=S)Nc2ccc(S(N)(=O)=O)cc2)c(C)c1 | -12.2%
Cc1ccc([C@@H]2CC(=O)[C@@H]3CN(S(=O)(=O)c4ccc(C)cc4)[C@H](c4ccccc4F)C[C@@H]3N2S(=O)(=O)c2ccc(Cl)cc2)cc1 | 0%
C/C(=N/N1CCN(Cc2cccc3ccccc23)CC1)c1cccnc1 | 0%

SMILES | activity change
COC(=O)[C@H]1C[C@H](OC(=O)NCc2ccccc2)[C@@]2(O)CN(S(=O)(=O)c3ccc(C)cc3)CC2[C@H]1C(=O)OC (stereo not given in full) | -4.9%
O=C(OCc1ccccc1)N1CCC2CC1c1ccc(-c3ccc4c(c3)OCO4)cc12 (stereo not given) | 20%
O=C(Nc1ccc(Cl)cc1)N1CCc2[nH]c3ccccc3c2C1 | -18.5%
Cc1ccc(NC(=O)N2CCC(c3nc4c(nnn4Cc4c(F)cccc4Cl)c(=O)[nH]3)CC2)cc1 | -69% (active)
COc1cccc2cc(C(=O)N(C)C)c(=O)oc12 | -12.7%
CC(NCc1nc2ccccc2n1C)C12CC3CC(CC(C3)C1)C2 (stereo not given) | -94.3% (active)
CCC(=O)N1CCCC1(C)C(=O)Nc1ccc2c(c1)CCN2C(C)=O (stereo not given) | -2.74%
CC(=O)c1c(N2CCOCC2)nc(=S)n(Cc2ccccc2)c1C | 30.6%
O=C(NCc1ccccc1)C1c2ccccc2OCC(=O)N1CCCN1CCOCC1 (stereo not given) | 89.8%
Cc1cccc(C)c1NC(=O)COC(=O)c1ccccc1O | 12.4%
CCc1cccc(C)c1N(C(=O)Cn1c(CO)nc2ccccc21)C(C)COC (stereo not given) | -5.47%
CCn1c(/C=C/Nc2ccccc2)[n+](CC)c2ccc(C(=O)OCC(F)(F)F)cc21 | -98.2% (active)
Cc1c(NC(=O)C(C)OC(=O)c2ccccc2O)c(=O)n(-c2ccccc2)n1C (stereo not given) | 2.66%
Cc1cccc(Oc2c([N+](=O)[O-])c(=O)n(C)c3ccccc23)c1 | -101% (active)
COc1ccc(-c2nc3cnccn3c2NC(C)(C)CC(C)(C)C)cc1O | -71.3% (active)
O=C(CCC1CCCN(C(=O)Cc2ccc(F)cc2)C1)N1CCN(c2ccccn2)CC1 (stereo not given) | -15.7%
CC1CN(CCOc2ccccc2[N+](=O)[O-])CC(C)O1 (stereo not given) | 7.14%
N#CCc1c[nH]c2ccc([N+](=O)[O-])cc12 | -1.78%
Cc1cc(OCC(=O)Nc2nccs2)c2c(C)c(C)c(=O)oc2c1 | 6.37%
CC1(C)C(=O)Nc2ccccc2N1C(=O)COC(=O)Cn1cnc2ccccc2c1=O | 7.25%
CCOCCCNc1c(CC)c(C)c(C#N)c2nc3ccccc3n12 | -7.67%
Cc1ccc(CN2CC(C(=O)N3CCN(S(=O)(=O)c4ccccc4)CC3)CC2=O)cc1 (stereo not given) | -19.1%
